The record followed here is PubChem BioAssay AID2590 (National Center for Advancing Translational Sciences (NCATS), 2010).

“And” between values parts separate entries of the source, which are not always exact repeats. Equal entries are not always repeated. Results filed as inconclusive are left out. The source made the active and inactive calls. The call rests on the fitted dose curve; in most records, active means well fitted curve in the direction sought with a large enough effect; inconclusive means small, poorly fitted or top-dose-only effect, or another doubt; inactive means no such curve, though single readings can be large or run the other way.
Potency means the concentration at half of the fitted maximal effect.

For the assay, the target named is Lysosomal acid glucosylceramidase (Homo sapiens) (UniProt P04062). Briefly: qHTS Assay for Inhibitors and Activators of N370S glucocerebrosidase as a Potential Chaperone Treatment of Gaucher Disease: Primary Screen Confirmation. The note with it: N370S glucocerebrosidase enzyme activity, fluorogenic substrate; series mostly up to 54 µM. The source says: NIH Chemical Genomics Center [NCGC]
Chain of Lysosomal acid glucosylceramidase (Homo sapiens) (P04062 whole entry N409S): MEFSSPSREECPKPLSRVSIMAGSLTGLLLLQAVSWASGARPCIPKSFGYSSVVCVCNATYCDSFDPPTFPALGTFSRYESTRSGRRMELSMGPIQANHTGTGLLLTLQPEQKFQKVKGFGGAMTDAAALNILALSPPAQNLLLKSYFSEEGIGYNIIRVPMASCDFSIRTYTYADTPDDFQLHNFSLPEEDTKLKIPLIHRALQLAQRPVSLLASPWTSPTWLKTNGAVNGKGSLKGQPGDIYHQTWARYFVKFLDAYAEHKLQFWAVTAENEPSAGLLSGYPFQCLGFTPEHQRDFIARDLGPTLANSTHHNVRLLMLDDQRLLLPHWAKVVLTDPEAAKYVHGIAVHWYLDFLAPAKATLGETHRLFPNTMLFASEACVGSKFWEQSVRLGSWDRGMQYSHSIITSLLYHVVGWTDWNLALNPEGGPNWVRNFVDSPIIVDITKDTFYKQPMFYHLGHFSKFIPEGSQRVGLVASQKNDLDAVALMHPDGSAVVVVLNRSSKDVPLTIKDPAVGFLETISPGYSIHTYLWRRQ
NIH Molecular Libraries Probe Production Centers Network [MLPCN]
Assay Submitter (PI): Wei Zheng
Glucocerebrosidase (GC) catalyzes the hydrolysis of beta-glucocerebroside to glucose and ceramide in lysosomes. Mutations in the glucocerebrosidase gene result in Gaucher disease, an autosomal recessive lysosomal storage disorder. Many of the mutations encountered in patients with Gaucher disease are missense alterations that may cause misfolding, decreased stability and/or mistrafficking of this lysosomal protein. […] These inhibitors include iminosugar analogs and three non-iminosugar inhibitors identified from a previous HTS of 62,000 compounds with the wild type recombinant enzyme. However, the enhancement of enzyme activity by the chaperone action of an enzyme inhibitor must be balanced against the direct inhibition of the enzyme. An enzyme activator could also function as a chaperone by binding to the enzyme and helping to correct its misfolding and mistrafficking. While activators for GC have not yet been identified, they may have better therapeutic potential than inhibitors. Therefore the discovery and development of chemical activators may provide a new strategy for the chaperone therapy.
We have optimized a new assay using N370S mutant GC derived from the spleen of a Gaucher patient. […] In addition, the MLPCN compound library has expanded, which increases the chance of finding new and better probes.
NCGC Assay Protocol Summary:
This is a fluorogenic enzyme assay with 4-methylumbelliferyl-beta-D-glucopyranoside as the substrate and N370S glucocerebrosidase from human spleen homogenate as the enzyme preparation. Upon the hydrolysis of this fluorogenic substrate, the resulting product, […] which can be detected by a standard fluorescence plate reader. Data were normalized to the controls for basal activity (without enzyme) and 100% activity (with enzyme). The AC50 values were determined from concentration-response data modeled with the standard Hill equation.
Assay buffer: 50 mM citric acid (titrated with potassium phosphate to pH 5.0), 100 mM potassium chloride, 10 mM sodium chloride, 1 mM magnesium chloride, 0.01% Tween-20.
1536-well assay protocol:
(1) Add 2 ul/well of spleen homogenate (27 ug final)
(2) Add 23 nL compounds in DMSO solution. The final titration was 0.5 nM to 58 uM.
(3) Add 2 ul of substrate (1 mM final)
(4) Incubate at 37C for 40 min.
(5) Add 2 ul stop solution (1M NaOH and 1M Glycine mixture, pH 10)
(6) Detect the assay plate in a ViewLux plate reader (PerkinElmer) with Ex=365 nm and Em=440nm.
Keywords: Glucocerebrosidase, beta-glucosidase, Gaucher Disease, pharmacological chaperone, chaperone therapy, high throughput screening, glucocerebrosidase inhibitor, MLSMR, MLSCN, NIH Roadmap, qHTS and NCGC
As for `O=S(=O)(c1ccc(Cl)cc1)N1CCN(c2nc(Nc3cc(Cl)ccc3O)nc3ccccc23)CC1`, the Potency is 2.59 µM (active).
Regarding `Cc1ccc(S(=O)(=O)N2CCN(c3nc(C(N)=O)nc4ccccc34)CC2)cc1`, the Potency was 13 µM (active).
With `O=S(=O)(c1ccccc1)N1CCN(c2nc(-c3cccs3)nc3ccccc23)CC1` the figure was 1.46 µM (active) and 919 nM (active); with `Cc1cccc(NC(=O)Nc2cccc(C)n2)n1`, “inactive”; with `S=C(NCCCc1cnc[nH]1)NCCCN(Cc1ccccc1)c1ccc(Br)cn1`, 5.79 µM (active).
`CCOC(=O)c1ccccc1S(=O)(=O)N1CCN(c2nc(-c3cccs3)nc3ccccc23)CC1`: the Potency was 0.366 µM (active).
In the case of `O=S(=O)(c1ccc2c(Cl)cccc2c1)N1CCN(c2nc(-c3cccs3)nc3ccccc23)CC1`, the Potency is 2.01 µM (active).
As to `Cc1ccc(S(=O)(=O)N2CCN(c3nc(-c4ccc(C)s4)nc4ccccc34)CC2)cc1`, the Potency was 3.26 µM (active).
Turning to `Oc1cccc(Nc2nc(-c3ccccc3Cl)nc3ccccc23)c1`, the Potency was 2.06 µM (active).
With `O=C(NCCN1CCOCC1)c1ccc(/C=C2\Sc3ccccc3N(Cc3ccccc3F)C2=O)cc1`, the Potency was 7.3 µM (active).
`Cc1ccc(S(=O)(=O)N2CCC(c3nc(-c4cccs4)nc4ccccc34)CC2)cc1`: the Potency result was “inactive”.
With `CN1CCOc2cc(S(=O)(=O)N3CCN(c4nc(-c5cccs5)nc5ccccc45)CC3)ccc21`, the Potency was 0.58 µM (active).
With `O=S(=O)(c1ccc(F)cc1)N1CCN(c2nc(-c3cccs3)nc3cc(Cl)ccc23)CC1`, the Potency result was “inactive”.
As for `O=S(=O)(c1ccsc1)N1CCN(c2nc(-c3cccs3)nc3ccccc23)CC1`, the Potency was 1.03 µM (active).
The value for `CCOc1ccc(N(CC(=O)Nc2ccc(C)cc2)S(=O)(=O)c2c(C)[nH]c(=O)[nH]c2=O)cc1` was 11.2 µM (active).
As for `O=S(=O)(c1ccccc1F)N1CCN(c2nc(-c3cccs3)nc3ccccc23)CC1`, the Potency is 1.63 µM (active).
Turning to `Cc1cc(C)cc(N(CC(=O)NC2CCC(C)CC2)S(=O)(=O)c2c(C)[nH]c(=O)[nH]c2=O)c1` (stereo not given), the Potency is 2.51 µM (active).
For `O=S(=O)(c1ccccc1)N1CCN(c2nc(-c3ccc(F)cc3)nc3cc(Cl)ccc23)CC1`, the Potency entry was “inactive”.
With `COc1ccc2cc(C(=O)NCc3ccccc3)c(=O)oc2c1`, the Potency entry is “inactive”.
The value for `NCCCNc1ccc(Br)cn1` was “inactive”; that for `N=c1c2c(-c3ccccc3)c(-c3ccccc3)n(Cc3ccco3)c2ncn1CCCn1ccnc1` was 12.6 µM (active).
Take `Clc1ccc(CN(CCCNc2ncnc(NCCCc3cnc[nH]3)n2)c2ccc(Br)cn2)cc1Cl`: the Potency was 5.66 µM (active).
The value for `Cc1ccc(S(=O)(=O)N2CCN(c3nc(-c4ccc(CN5CCOCC5)s4)nc4ccccc34)CC2)cc1` was 11.3 µM (active).
`O=S(=O)(c1ccc(Cl)cc1)N1CCN(c2nc(-c3cccs3)nc3ccccc23)CC1`: the Potency was 1.46 µM (active) and 1.13 µM (active) and 1.63 µM (active).
The value for `Cc1ccc(S(=O)(=O)N2CCN(c3nc(-c4cscn4)nc4ccccc34)CC2)cc1` was 4.11 µM (active).
The value for `O=C(NCCCc1cnc[nH]1)NCCCN(Cc1ccc(Cl)cc1)c1ccc(Br)cn1` was 1.01 µM (active); that for `CCN(CC)c1ccc(Br)cn1` was 9.18 µM (active).
As to `Cc1ccc(S(=O)(=O)N(C)CCCN(C)c2nc(-c3cccs3)nc3ccccc23)cc1`, the Potency is 2.53 µM (active).
`Cc1cc2nn(-c3ccc(Cl)cc3)nc2cc1N`: the Potency entry was “inactive”.
Consider `Cc1ccc(S(=O)(=O)N2CCN(c3nc(-c4ncco4)nc4ccccc34)CC2)cc1`, for which the Potency is 9.02 µM (active).
Consider `Cc1cccn2c(=O)c3cc(C(=O)NCCc4ccccc4)sc3nc12`, for which the Potency result was “inactive”.
With `CN(CCCN(Cc1ccc(Cl)cc1)c1ccc(Br)cn1)C(=S)NCCCc1cnc[nH]1`, the Potency is 2.53 µM (active).
Turning to `Cc1ccc(S(=O)(=O)N2CCN(c3nc(-c4cccnc4)nc4ccccc34)CC2)cc1`, the Potency is 16.3 µM (active).
With `Cc1cc(C)nc(NC(=O)Cc2ccc(Cl)cc2)c1` the entry was “inactive”; with `Cc1ccc(S(=O)(=O)N2CCN(c3nc(-c4ccco4)nc4ccccc34)CC2)cc1`, 1.01 µM (active); with `CN1CCN(CCCNC(=O)c2ccc(/C=C3\Oc4ccccc4N(Cc4ccccc4F)C3=O)cc2)CC1`, “inactive”.
For the compound `NCCCN(Cc1ccc(Cl)c(Cl)c1)c1ccc(Br)cn1`, the Potency is 18.3 µM (active).
For the compound `O=[N+]([O-])c1ccc(S(=O)(=O)N2CCN(c3nc(-c4cccs4)nc4ccccc34)CC2)cc1`, the Potency is 3.2 µM (active).
As to `COc1ccc(S(=O)(=O)N2CCN(c3nc(-c4ccccc4)nc4ccccc34)CC2)cc1`, the Potency is 3.66 µM (active).
Regarding `N=c1c(S(=O)(=O)c2ccccc2)cc2c(=O)n3ccccc3nc2n1CCCN1CCOCC1`, the Potency result is “inactive”.
